The list is not random: actives were taken first. Their share in the collection is about 2.9%.
Peg3 promoter = reduces Peg3 promoter-driven luciferase expression in HeLa. HeLa PEG-Prom luciferase reporter, luminescence, overnight. inhibition, % at 20 µM. 360,000 tested, 1.7% active. AID 588405;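 active = inhibition of at least 50% at 20 µM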
HIF-2a block = HIF-2a inhibition | 786-0 RCC cells HIF-2a reporter, luciferase luminescence, overnight | inhibition, % at 18.8 µM | 360,000 tested, 0.72% active | AID 624352;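 active = inhibition of the luminescence signal of 40% or more relative to plate controls, in a single-dose primary screen at 18.75 µM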
EBV LMP1 NFkB = inhibitors of Epstein-Barr LMP1-induced NF-kappaB reporter | LMP1-induced NF-kappaB luciferase reporter cells, luminescence | inhibition, % at 12.5 µM | 350,000 tested, 0.69% active | AID 504558; in the data active = inhibition above about 41%;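 note: 0% = neutral control wells and 100% = reference inhibitor control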
CF NFkB block = blocks PAF-induced NF-kB reporter in cystic fibrosis cells; KKLEB NF-kB-GFP reporter, GFP fluorescence overnight; inhibition, % at 5 µM; 360,000 tested, 0.86% active; AID 588850;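 active = at least 50% inhibition at 5 µM, scaled per plate between neutral and stimulator controls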;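 note: PAF is a Pseudomonas aeruginosa culture filtrate used as stimulus; plate controls were PAF-stimulated DMSO wells for no effect and unstimulated DMSO wells for full effect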
Shn3 inh set2 = reduces Shn3 3'UTR luciferase signal in osteoblasts; Clone20 osteoblast Shn3 3'UTR firefly luciferase, 24 h; inhibition, % at 12.5 µM; 360,000 tested, 0.52% active;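 active = mean inhibition of at least 75% with every replicate also reaching 75%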;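 note: 0% = median of neutral control wells and 100% = pilot-screen positive control compound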
KKLEB cytotox = reduces viability of KKLEB cystic fibrosis airway cells; KKLEB CF airway cells viability, ATPlite luminescence, overnight; stronger effect = lower value; cells stimulated with P. aeruginosa culture filtrate; 360,000 tested, 0.36% active; activity change (cytotoxicity), % at 5 µM;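 active = corrected activity change at or below -50% at 5 µM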
* marks the source's active call; other numbers are inactive results; ? = inconclusive; . = no result shown; ! = not active in a repeat.

SMILES	Peg3 promoter	HIF-2a block	EBV LMP1 NFkB	CF NFkB block	Shn3 inh set2	KKLEB cytotox
CCOC(=O)c1[nH]cnc1N=Nc1c(O)ccc2ccccc12	46.4	-19.9	46.7*	-33.2	79.8	-7.2
CCOc1ccccc1/C=N/NC(=O)c1nnn(-c2nonc2N)c1CN1CCC(C)CC1	43.7	-7.4	-3.2	-14.1	6.1	11.4
CC(CCc1ccccc1)NC(=O)COC(=O)c1cccc2ccccc12 (stereo unspecified)	2.9	-8.5	1.5	-12.4	-3.2	-12.3
COc1cc(NC(=O)c2ccc3c(c2)OCO3)ccc1NC(=O)c1ccco1	-62.5	-76.8	8.2	-18.5	-15.7	11.6
COCCCC/C(=N\OCCN)c1ccc(C(F)(F)F)cc1	-8.7	-16.8	68.3*!	20.6	-2.7	-22.3
COc1ccccc1CN(C)C(=O)C(c1ccccc1)c1ccccc1	15.6	13.1	5.3	-20.2	48.8	-14.3
CCOc1cc(CNC2CCCC2)cc(Cl)c1OCc1ccc(F)cc1	90.7*	-1.5	-42.2	11.2	35.7	-20.7
Cc1ccc(Oc2ncccc2C(=O)NC2CCSC2=O)cc1 (stereo unspecified)	6.3	14.2	7.9	27.5	4.0	-10.3
Cc1cc(C(=O)Nc2cnc3ccccc3c2)ccc1[N+](=O)[O-]	-268.6	-312.8	-18.6	-15.8	-45.1	6.1
CCOc1cccc2cc(C(=O)N3CC(C)OC(C)C3)c(=O)oc12 (stereo unspecified)	52.8*	20.6	5.7	3.0	11.7	-11.5
CCC(=O)Nc1cc(SCCO)cc([N+](=O)[O-])c1	11.0	14.9	-4.3	6.1	-10.7	-5.5
COc1cc2ccccc2ccc1=NO	-29.9	5.0	38.3	78.6*	8.0	-11.7
C[C@H](CO)N1C[C@H](C)[C@@H](CN(C)C(=O)Nc2ccc3c(c2)OCO3)Oc2c(NC(=O)Nc3ccccc3)cccc2C1=O	5.7	-11.1	-2.5	-3.1	-9.3	-12.7
COc1ccccc1N(Cc1ccccc1)S(=O)(=O)c1cccc(C(=O)NC2CC(C)(C)NC(C)(C)C2)c1	87.4*	4.7	2.0	14.6	-3.6	-17.6
COc1cc2c(cc1OC)C(COc1cccc(C(F)(F)F)c1)NCC2 (stereo unspecified)	-4.4	17.3	3.1	27.4	-9.9	-6.6
CCCCCCSc1cccc(-c2nc3cc(C)ccn3c2NCc2ccccc2)c1	-48.4	-116.0	3.0	10.0	18.4	-16.5
Cc1cc(C)c2c(=O)n(CC(=O)N3CCC(N4CCCCC4)CC3)sc2n1	33.9	12.2	-11.5	28.4	-14.7	-5.7
O=C(NCC1CCCO1)C(=O)N/N=C/c1cccc(Cl)c1 (stereo unspecified)	-14.4	-16.6	-4.0	26.6	-4.8	-25.1
COc1ccc2oc(-c3ccc(NC(=O)c4ccc(N5CCOCC5)c([N+](=O)[O-])c4)cc3)nc2c1	28.9	18.8	-21.7	53.5*	8.4	-60.3*
OC(CN1CCCCC1)Cn1c2ccc(Cl)cc2c2cc(Cl)ccc21 (stereo unspecified)	103.9*	7.1	6.0	27.9	-26.7	-13.9
C[C@]12c3[nH]c4ccc(Cl)cc4c3CCN1C(=O)[C@@H](CC(=O)NCC13CC4CC(CC(C4)C1)C3)C[C@@H]2C(=O)N1CCCCC1	56.4*	-16.0	3.0	36.8	34.0	-24.2
CCOc1ccccc1C1CC(=O)Nc2cc3c(cc21)OCO3 (stereo unspecified)	9.0	19.6	5.9	15.6	31.2	-29.3
CC[C@H](C)Cc1cn([C@@H](CCCN=C(NC(=O)OC(C)(C)C)NC(=O)OC(C)(C)C)C(=O)NCCCCCCCCCCC(=O)N2CCN(C(=O)OC(C)(C)C)CC2)nn1	54.5*	1.2	3.2	10.6	29.2	-2.1
COc1ccc(-c2cc(C(=O)N3CCN(c4ncccn4)CC3)c3ccccc3n2)cc1	-67.3	-247.2	-4.6	-2.6	-53.8	-28.1
C=CCC[C@H](Cc1ccc(F)cc1)C(=O)OC[C@@H](Cc1c[nH]c2ccccc12)NC(=O)[C@H](CC=C)CC(=O)N(CCO)Cc1ccccc1	64.5*	-10.2	12.8	14.3	?	-12.0
SMILES	Peg3 promoter	HIF-2a block	EBV LMP1 NFkB	CF NFkB block	Shn3 inh set2	KKLEB cytotox
COc1ccc(CNCCC(c2ccc(OC)cc2)c2ccccc2OC)cc1 (stereo unspecified)	18.6	17.5	3.6	0.7	9.0	1.9
Nc1c(N(CCC2=CCCCC2)C(=O)COc2ccc(F)cc2)c(=O)[nH]c(=O)n1Cc1ccccc1	97.3*	0.2	4.0	10.8	53.1	-8.3
Cn1cc(/C=C2/SC(=O)N(CC(=O)Nc3ccc4c(c3)OCO4)C2=O)c2ccccc21	17.1	-8.6	-1.8	58.5*	31.7	-65.5*
COC(=O)C1=C(C)NC(C)=C([N+](=O)[O-])C1c1ccccc1C(F)(F)F (stereo unspecified)	3.5	-0.4	54.8*!	-35.0	93.0*!	6.1
COc1cc2c(cc1OC)C(c1ccccc1[N+](=O)[O-])=NCC2	10.2	6.6	.	-8.5	4.8	-4.9
Cn1cc(C(=O)N/N=C/c2c(O)ccc3ccccc23)ccc1=O	42.5	-2.1	62.1*	-12.4	90.6*	-4.1
Cc1ccc(C(=O)c2ccc(C)cc2)cc1	-16.6	-20.9	-5.6	15.2	-12.8	1.2
CC(=O)c1ccc[n+](CC(=O)NC(C)c2ccccc2)c1 (stereo unspecified)	6.0	17.1	-12.1	-21.4	-4.1	8.0
COc1cc(CNc2ccc(O)cc2)cc(Br)c1OCc1ccccc1	-11.2	-10.7	-16.5	-0.4	18.1	-4.8
Cc1cc(C)c(NS(=O)(=O)c2ccccc2)c(C)c1	8.6	3.0	-0.4	4.3	10.5	-5.1
O=C(c1ccc(CSc2nc3ccncc3[nH]2)cc1)N1CCN(c2cccc(Cl)c2)CC1	15.5	-29.6	9.0	34.5	88.5*	-6.8
O=C(O)c1ccccc1C(=O)NCCc1ccc(Cl)cc1	2.6	-2.6	1.6	10.2	-47.4	1.3
CCCCCCSc1cccc(-c2nc3ccccn3c2NCc2ccccc2)c1	73.7*	-131.5	-1.6	4.4	10.3	-4.1
Cc1ccc(SCC(=O)O/N=C(\N)c2cccnc2)cc1	-33.7	-124.6	-2.9	-32.7	-18.2	33.0
Cc1ccc(CN2CC(C(=O)NCC(=O)Nc3c(C)cccc3C)CC2=O)cc1 (stereo unspecified)	-7.4	0.6	0.2	2.9	-6.8	-13.1
C=C1CCC[C@]2(C)C[C@H]3OC(=O)C(CNCC(OC)OC)[C@H]3CC12 (stereo partly specified)	-32.2	10.8	17.8	2.6	-10.7	-13.6
Cc1ccc(C(=O)N/N=C/c2c(O)ccc3ccccc23)cn1	45.1	-34.1	64.7*	12.3	93.7*	1.6
CCN1C(=O)N[C@@H](CCc2ccccc2)[C@H](C(C)=O)[C@H]1C	0.1	11.2	57.6*	21.5	-25.6	-17.0
Cc1ccc(/C=C/C(=O)N2CC(C)CC(C)C2)o1 (stereo unspecified)	75.7*	39.0	-23.4	11.1	26.9	6.2
CC/C(=N\NC(=O)c1ccc(N(C)C)cc1)c1ccccc1	-16.9	-40.7	-2.6	-12.4	-19.7	1.5

Assay outcomes from PubChem.
